Laboratory results taken from PubChem BioAssay (NCI).
The panel holds about 79,000 compounds, 15% with a hit somewhere; the sample as a whole holds those more often. Values without a mark were called inactive. The source made the active and inactive calls. Rule as the data show it: active = growth inhibition above about 70%; inactive = the rest.

assay: NCI Yeast Anticancer Drug Screen. Data for the rad50 strain (AID 155);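 also: 0% = growth of vehicle-only cultures of the same strain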; details: S. cerevisiae rad50 strain growth inhibition; at 50.0 µM; stronger effect = higher value
How it was run: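 Compounds were tested on a yeast strain with an engineered DNA damage repair alteration; the reported value is growth inhibition normalised to vehicle treatment.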

Compound | growth inhibition
O=C(O)CCC(=O)CC1CCCCC1 | 36.3%
Nc1nc(Br)nc2ncn(C3CC(O)C(CO)O3)c12 (stereo not given) | 20.1%
Cc1ccc(S(=O)(=O)NCNS(=O)(=O)c2ccc(C)cc2)cc1 | -37.5%
COC1CCC(/C(C#N)=C/C2CCC(OC)C(OC)C2)CC1 (stereo not given) | 77.1% (active)
CC(C)=CCc1ccc2c(c1)CCCN2C | -44.4%
CCCCSC(CC(O)C(O)COC(=O)c1ccc([N+](=O)[O-])cc1)SCCCC (stereo not given) | -12.1%
COc1ccc(CC(C)SC(CC(=O)O)C(=O)O)cc1 (stereo not given) | 3.45%
COc1ncnc2ncn(C)c12 | 4.9%
OC(CNc1ncccn1)(Cc1ccccc1)Cc1ccccc1 | 9%
Nc1nc(N)nc(-c2cc(Br)c(N)c(Br)c2)n1 | -2.55%
O=P(O)(OCCOc1ccccc1)OCCOc1ccccc1 | 6.25%
CN(C)C=Nc1cccc2c1NSN2 | 5.5%
COC1OC2COC(c3ccccc3)OC2C(NC(C)=O)C1OC(C)=O (stereo not given) | 4.6%
CCOC(=O)O/C(C)=C\c1ccccc1Cl | 0.4%
CNc1ncc(-c2nnnn2-c2ccccc2)c(CN(C)C)n1 | -36%
Nc1nc(-c2ccc(-c3ccccc3)cc2)cc(=O)[nH]1 | 0.25%
O=C1c2ccccc2C(=O)N1/N=C1/SC(=Nc2ccccc2)C(=Nc2ccccc2)N1c1ccccc1 | 6.3%
C/C(=N/NC(N)=O)c1cn[nH]c1C | -27.6%
CCOC(=O)C(NC(=O)c1cccc(Cl)c1)(N1CCN(c2cc3c(cc2F)c(=O)c(C(=O)O)cn3CC)CC1)C(F)(F)F (stereo not given) | -7.7%
COc1cc(OC)c(OC)cc1/C=N/N=C(\N)NO | -12.3%

Compound | growth inhibition
Clc1ccc(C2=NCCO2)cc1 | -23.8%
C[N+]1(C)CC2C3C=C(I)C(C3)C2C1 (stereo not given) | 26.8%
BrCCCCCCCCCBr | 9.75%
CCCCCCCCCCCCCCCCSC(=N)N | 25.2%
CCC(CC)CC1CCCCC1O (stereo not given) | -30.7%
COc1cc2ccc3c(c2cc1OC)CCc1cn[nH]c1-3 | 2.05%
CN1CCC(CN)(c2ccccc2)CC1 | 14.1%
O=C(OC1CCC(c2ccccc2)C1)c1cc([N+](=O)[O-])cc([N+](=O)[O-])c1 (stereo not given) | 35%
C=CCOC(=O)NC(CCC(=O)O)C(=O)O (stereo not given) | 21.1%
COc1ccc(N=Nc2c(C)nn(C(=O)c3ccncc3)c2C)cc1 | -21.9%
O=C(O)c1cc(=O)[nH]c2ccccc12 | -10.1%
Cc1ccc(S(=O)(=O)NC(Cc2ccccc2)C(=O)NCc2cccnc2)cc1 (stereo not given) | 23.6%
CCCCCCCCCCCCCCCCCCOCCCCCC | -8.65%
CN(C)NC(=O)Nc1cccc2ccccc12 | -25.2%
N#C/C(=C/N1CCNC1=S)C(N)=O | 4.95%
COC(=O)Cc1nn2c(nc1=O)sc1ccc3ccccc3c12 | -16.7%
CC(=O)OCC(=O)c1ccccc1 | -10.8%
O=C1C2C=CC(n3[nH]c(=O)n(Cc4ccccc4)c3=O)CC2C(=O)N1c1ccc(Br)cc1 (stereo not given) | -3.8%
COc1ccc(/C=N/NC(=O)c2ccccc2OC)cc1 | 1.85%
CNc1ccc2c(c1)C(=O)c1ccccc1-2 | 11.1%

assay: NCI Yeast Anticancer Drug Screen. Data for the mec2-1 strain (AID 157); details: S. cerevisiae mec2-1 strain, at 50.0 µM, stronger effect = higher value
How it was run: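 Each compound was tested on mec2-1 yeast, a strain altered in DNA damage repair or cell cycle control. Growth inhibition is reported relative to vehicle.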

Compound | growth inhibition
O=C(O)CCC(=O)CC1CCCCC1 | 15.9%
Nc1nc(Br)nc2ncn(C3CC(O)C(CO)O3)c12 (stereo not given) | 3.8%
Cc1ccc(S(=O)(=O)NCNS(=O)(=O)c2ccc(C)cc2)cc1 | -7%
COC1CCC(/C(C#N)=C/C2CCC(OC)C(OC)C2)CC1 (stereo not given) | 66.8%
CC(C)=CCc1ccc2c(c1)CCCN2C | -22.1%
CCCCSC(CC(O)C(O)COC(=O)c1ccc([N+](=O)[O-])cc1)SCCCC (stereo not given) | 1.95%
COc1ccc(CC(C)SC(CC(=O)O)C(=O)O)cc1 (stereo not given) | -1%
COc1ncnc2ncn(C)c12 | 18%
OC(CNc1ncccn1)(Cc1ccccc1)Cc1ccccc1 | -5.2%
Nc1nc(N)nc(-c2cc(Br)c(N)c(Br)c2)n1 | -7.45%
O=P(O)(OCCOc1ccccc1)OCCOc1ccccc1 | 10.5%
CN(C)C=Nc1cccc2c1NSN2 | -6.4%
COC1OC2COC(c3ccccc3)OC2C(NC(C)=O)C1OC(C)=O (stereo not given) | 17.7%
CCOC(=O)O/C(C)=C\c1ccccc1Cl | -1.15%
CNc1ncc(-c2nnnn2-c2ccccc2)c(CN(C)C)n1 | -3.05%
Nc1nc(-c2ccc(-c3ccccc3)cc2)cc(=O)[nH]1 | 27.6%
O=C1c2ccccc2C(=O)N1/N=C1/SC(=Nc2ccccc2)C(=Nc2ccccc2)N1c1ccccc1 | 0%
C/C(=N/NC(N)=O)c1cn[nH]c1C | -14.8%
CCOC(=O)C(NC(=O)c1cccc(Cl)c1)(N1CCN(c2cc3c(cc2F)c(=O)c(C(=O)O)cn3CC)CC1)C(F)(F)F (stereo not given) | -39.5%
COc1cc(OC)c(OC)cc1/C=N/N=C(\N)NO | 0.5%

Compound | growth inhibition
Clc1ccc(C2=NCCO2)cc1 | -32.1%
C[N+]1(C)CC2C3C=C(I)C(C3)C2C1 (stereo not given) | 17.4%
BrCCCCCCCCCBr | -3.35%
CCCCCCCCCCCCCCCCSC(=N)N | 21.2%
CCC(CC)CC1CCCCC1O (stereo not given) | -44%
COc1cc2ccc3c(c2cc1OC)CCc1cn[nH]c1-3 | 3.4%
CN1CCC(CN)(c2ccccc2)CC1 | 14.9%
O=C(OC1CCC(c2ccccc2)C1)c1cc([N+](=O)[O-])cc([N+](=O)[O-])c1 (stereo not given) | 25.9%
C=CCOC(=O)NC(CCC(=O)O)C(=O)O (stereo not given) | -0.35%
COc1ccc(N=Nc2c(C)nn(C(=O)c3ccncc3)c2C)cc1 | -3.75%
O=C(O)c1cc(=O)[nH]c2ccccc12 | -5.7%
Cc1ccc(S(=O)(=O)NC(Cc2ccccc2)C(=O)NCc2cccnc2)cc1 (stereo not given) | -8.4%
CCCCCCCCCCCCCCCCCCOCCCCCC | -30.1%
CN(C)NC(=O)Nc1cccc2ccccc12 | -22.3%
N#C/C(=C/N1CCNC1=S)C(N)=O | 5%
COC(=O)Cc1nn2c(nc1=O)sc1ccc3ccccc3c12 | -3.05%
CC(=O)OCC(=O)c1ccccc1 | 6.65%
O=C1C2C=CC(n3[nH]c(=O)n(Cc4ccccc4)c3=O)CC2C(=O)N1c1ccc(Br)cc1 (stereo not given) | 3.8%
COc1ccc(/C=N/NC(=O)c2ccccc2OC)cc1 | 19.6%
CNc1ccc2c(c1)C(=O)c1ccccc1-2 | 14.4%
